Among the data in PubChem BioAssay (NCI) are growth values, retold here.

The panel holds about 83,000 compounds, 20% with a hit somewhere; the sample as a whole holds those more often.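 Assay: single dose, 48 h. Readout: percent growth (0 = no net growth; negative = cell death). Active: <10.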 A number with no mark means an inactive call. The source made the active and inactive calls.

In this experiment the test system is LOX IMVI melanoma. Nature of the experiment: NCI-60 one-dose screen, 48 h (100 = growth as untreated, 0 = no growth, -100 = all killed). To be noted: 10 µM unless noted. The method, then:
Growth inhibition of the LOX IMVI human tumor cell line is measured as a screen for anti-cancer activity. Cells are grown in 96 well plates and exposed to the test compound for 48 hours. Compounds are tested at a single concentration, which is 10^-5 M for most compounds. The reported endpoint is percent growth (GI% or GIPRCNT), where numbers from 0 - 100% represent growth inhibition, and numbers from -100% - 0 represent cell death. For example, a value of 40 represents 60% growth inhibition. A value of 0 means no net growth occurred over the course of the experiment. A value of -40 indicates 40% of cells at the beginning of the experiment died by the end of the experiment. A value of -100 means all cells are dead at the end of the experiment.
NCI-60 Human Tumor Cell Lines Screen was performed using the standard one-dose NCI protocol, which is described in more detail at https://dtp.cancer.gov/discovery_development/nci-60/default.htm.
Compounds with GIPRCNT values below 10 were considered active. Activity score was based on GIPRCNT using the following formula: […]
Score is 0 for GIPRCNT values of 100 or above, 50 for GIPRCNT values of 0, and 100 for GIPRCNT values of -100.
On to `O=C(COc1cccc(/C=C2\Oc3ccccc3C2=O)c1)c1ccc([N+](=O)[O-])cc1`, for which the growth is 88.6%.

In the case of `Cc1ccc(-c2cc(-c3ccc(C)cc3)nc(N3CCN(CCNc4ccnc5cc(Cl)ccc45)CC3)n2)cc1`, the growth is 6.97% (active).

Take `CC(C)=CCC[C@](C)(O)[C@H]1CC[C@]2(C)[C@@H]1CC[C@@H]1[C@@]3(C)CC/C(=N/O)C(C)(C)[C@@H]3CC[C@]12C`: the growth is -9.59% [100 µM] (active). As for `N#Cc1c(Cl)nc(SCC2CO2)nc1-c1ccccc1` (stereo not given), the figure is 98.4%; as for `COc1ccc(/C=C/C=C\C(=O)c2ccc(-n3ccnc3)cc2)cc1`, 93.5%; as for `CCCCC(CCCCCC(CCCC)C1NC(C)Cc2cc(OC)c(OC)cc21)C1NC(C)Cc2cc(OC)c(OC)cc21` (stereo not given), -99.1% (active). The result for `CC1Cc2c(Cl)ncnc2N(C)c2ccc(O)cc21` (stereo not given) reads 11.9%; that for `C[n+]1c(-c2ccccc2)c2cc(N)ccc2c2ccccc21`, 40.2%. The result for `CCN(CC)c1cc(N)c(Cc2c(N)cc(N(CC)CC)cc2Cl)c(Cl)c1` reads 37.7%. Turning to `O=[N+]([O-])c1cccc(N=NNc2cccc([N+](=O)[O-])c2)c1`, the growth was 89.1%. The result for `O=c1[nH]cnc2c1ccn2C1OC(CO)C(O)C1O` (stereo not given) reads 27.8%; that for `NNC(=O)c1ccc(C(=O)NN)cc1`, 102%; that for `COC(=O)[C@]1(C)CC[C@]2(C)CC[C@]3(C)C(=CC(=O)[C@@H]4[C@@]5(C)CCC(=O)NC(C)(C)[C@@H]5CC[C@]43C)[C@@H]2C1`, -97.7% [100 µM] (active).

Take `CCOC(=O)c1cnc2ccc(Br)cc2c1Nc1cccc(S(N)(=O)=O)c1`: the growth is 101%.

In the case of `O=C(Nc1cc(F)cc2cccnc12)c1cnc(N2CCNCC2)cn1`, the growth is 65.8%.

`CC1(C)C(=NO)C(C)(C)C1=NO`: the growth is 108%. As for `COc1ccc2nc3c(cc2c1)C(=O)CC(c1ccccc1)C3` (stereo not given), the figure is 36.1%.

Take `N=C(N)c1ccc(-c2ccc(-c3ccc(-c4cccs4)s3)s2)cc1F`: the growth is 95.9%. As for `O=C1NC(=O)C(Cc2ccc(OCc3ccc(-c4cc(F)c(F)c(F)c4)cc3)cc2)S1` (stereo not given), the figure is 77.4%; as for `C=C(C)[C@@H]1CC[C@]2(COCCC#N)CC[C@]3(C)[C@H](CC[C@@H]4[C@@](C)(CCCNCCC#N)[C@H](C(=C)C)CC[C@]43C)[C@@H]12`, -74.4% [100 µM] (active). The result for `COc1cc(C)cc2oc3oc(=O)c(C(=O)c4cc5cc(Br)ccc5o4)cc3c(=O)c12` reads 97.4%; that for `COc1ccc(NC(=S)NNc2ccc(-c3ccc(OC)c(OC)c3)nn2)cc1`, 97.8%.

Turning to `O=C(N/N=C/c1ccc([N+](=O)[O-])cc1)c1ccc(Br)o1`, the growth is 98%.

Regarding `O=C1NC(=O)c2cc([N+](=O)[O-])cc3cccc1c23`, the growth is 81.5%. The result for `COC(=O)[C@]12CCC(C)(C)C[C@H]1C1=CC[C@@H]3[C@@]4(C)C/C(=C/c5cccnc5)C(=O)C(C)(C)[C@@H]4CC[C@@]3(C)[C@]1(C)CC2` reads -89.5% [100 µM] (active); that for `O=S(=O)(NCCCNc1nccc(-c2c(-c3cccc(F)c3)nc3occn23)n1)c1cccc2ccccc12`, 35.3%; that for `COc1ccc(C(C(=O)O)c2ccc(OC)cc2)cc1`, 106%. As for `CCCCCn1sc(=O)n(Cc2ccc(CNC(=O)OCc3ccc4cccc(O)c4n3)cc2)c1=O`, the figure is -91.5% (active); as for `Nc1nc(Nc2ccccc2)c2ncn(Cc3cc4c(cc3Br)OCO4)c2n1`, 12.9%.

`CCOc1ccccc1/C=N\Nc1ccc(S(=O)(=O)c2ccc(N/N=C/c3ccccc3OCC)cc2)cc1`: the growth was 92.5%.

As to `N#C/C(C(=O)c1ccccc1)=C1/C(=O)Nc2ccccc21`, the growth is 104%. As for `CCN(CC)CCCC(C)Nc1c2ccc(C)cc2nc2ccc(OC)cc12` (stereo not given), the figure is -70.8% (active); as for `Cc1ccc(NC(=O)N[C@@H](Cc2cc(F)cc(F)c2)C(=O)N[C@@H]2C(=O)N3CCC[C@H]3C(=O)N3CCCC[C@H]3C(=O)N[C@@H](C)C(=O)N3C[C@H](C)C[C@H]3C(=O)O[C@H]2C)cc1`, 38.2%; as for `CC[C@@H]1NC(=O)[C@@H]2CCCCN2C(=O)[C@@H]2CCCN2C(=O)[C@@H](NC(=O)[C@H](Cc2cc(F)cc(F)c2)NC(=O)Nc2ccc(C3CC3)cc2F)[C@H](C)OC(=O)[C@@H]2C[C@@H](C)CN2C1=O`, 16.4%. The result for `ClC1=C(Cl)C(Cl)=C(Cl)C1=Cc1ccccc1` reads -91.5% (active). The result for `COc1ccc2nc3ccccc3c(NCCNCCO)c2c1` reads -52.2% (active). On to `CC(C)c1ccc(C(=O)Nc2nc3ccc(O)cc3s2)cc1`, for which the growth is -25.9% (active). As for `COc1ccc(NCc2cn(-c3ccc(C(=O)O)cc3)nc2-c2ccc(C(=O)O)cc2)cc1C(F)(F)F`, the figure is 97.4%; as for `Nc1nc(Nc2ccccc2)c2ncn(Cc3ccc4c(c3)OCO4)c2n1`, 48%.

For the compound `CCN(CC)c1ccc2cc(C(Nc3ccc(Cl)cc3)c3nnnn3C(C)(C)C)c(=O)oc2c1` (stereo not given), the growth is 72.4%.
